Test results published in PubChem BioAssay AID602450 (National Center for Advancing Translational Sciences (NCATS), 2012).
The source made the active and inactive calls. Calls come from the whole dose curve.

assay: qHTS Assay for Inhibitors of Influenza NS1 Protein Function: Viral Replication TCID50 SAR for Probe; settings: Influenza virus replication in cells, TCID50 titer reduction
Excerpt: Influenza is a world-wide public health problem and emerging forms of the virus have the potential to cause a pandemic of equal or greater magnitude to the outbreaks recorded in 1918, 1957 or 1968. Vaccine development is proceeding and there also exist two classes of anti-influenza compounds. However these therapeutic modalities are neither fully effective nor widely enough available to fulfill global needs. In addition their potential usefulness against newly emergent strains is not known. Efforts are needed to develop novel agents against influenza virus, including broad-spectrum agents. Identification of small molecules that inhibit NS1 function either directly or by interfering with specific cellular pathways may be a key to increasing our defense against the virus.
We have miniaturized and optimized a cell based assay in which NS1 from influenza A is expressed in the budding yeast S. cerevisiae. NS1 is a multi-functional protein that counters the host innate immune response and facilitates viral versus cellular gene expression. Expression of NS1 causes a pronounced slow growth phenotype in yeast due to its intrinsic molecular activities. Small molecules that suppress the slow growth phenotype can be identified by a straightforward growth recovery assay using optical density (OD) as the measurement. The same yeast strain not expressing NS1 was used as positive control in the yeast growth recovery assay.
Hits resulting from this primary screen and other follow-up screens, were tested in two concentrations in this viral replication assay.
NIH Chemical Genomics Center [NCGC]
NIH Molecular Libraries Probe Centers Network [MLPCN]
Assay Submitter (PI): Daniel Engel, University of Virgina
Cell monolayers were infected at an m.o.i. of 0.1 for 48 h in the presence or absence of the compound, which was added at the beginning of infection. Virus titres were determined by TCID50 analysis (Reed, L. J. & Muench, H. (1938). A simple method of estimating fifty per cent endpoints. Am J Epidemiol 27, 493-497).

| Structure (SMILES) | Potency |
| --- | --- |
| COc1cc(-c2ccnc3c2c(C)nn3-c2ccc(C(F)(F)F)cc2)ccc1O | 155 nM (active) |
| COc1cc(-c2ccnc3c2c(C)nn3-c2cccc(C(F)(F)F)c2)ccc1O | 82.7 nM (active) |
| Cc1ccc(-n2nc(C)c3c(-c4ccc(O)c(O)c4)c(C#N)c(N)nc32)cc1C | 234 nM (active) |
| COc1cc(-c2c(C#N)c(N)nc3c2c(C)nn3-c2ccc(F)cc2)ccc1O | 101 nM (active) |
| Cc1nn(-c2ccc(Cl)cc2)c2nc(N)c(C#N)c(-c3ccc(O)c(O)c3)c12 | 279 nM (active) |
